Granule exo inh: LAMP-1 surface exposure blockers, TALL-104 cells – cell-based, flow cytometry, MLPCN library, primary screen; TALL-104 LAMP-1 surface exposure; cells stimulated with thapsigargin and PMA; inhibition, % at 10 µM; 0.66% of 360,000 active; AID 651702, 2012;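 active = inhibition above about 55%, limit read from the data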
PG9 binder: binders of HIV-1 gp120 antibody PG9, primary screen, biochemical, TR-FRET; HIV-1 gp120 / PG9 antibody interaction; TR-FRET gp120-PG9 antibody binding; inhibition, % at 6.7 µM; 0.43% of 360,000 active; in the data active = inhibition above about 8.5%
rCAG binder: binders of r(CAG) RNA repeats, primary screen, biochemical, fluorescence | inhibition, % at 3 µM | AID 651821, 2012 | 1.3% of 370,000 active | r(CAG) RNA repeat, TO-PRO-1 dye displacement fluorescence;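 active = inhibition above the plate cutoff, the mean of all test compounds on that plate plus 3 SD, cut at about 35% in these data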;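 also: higher means more dye released from RNA so lower well fluorescence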
ABCB6 inh 2: ABCB6 transporter inhibitors, primary screen, K562-ABCB6 cells, flow cytometry, MLPCN library; ATP-binding cassette sub-family B member 6 (Homo sapiens), Q9NP58; K562-ABCB6 porphyrin accumulation, 1 h; stronger effect = lower value; fluorescence ratio to DMSO, % at 10 µM; 0.19% of 360,000 active; AID 602162, 2011;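 active = fluorescence ratio to DMSO below 75%, the collection mean minus 3 SD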;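 also: signal is porphyrin accumulated inside mitochondria; lower ratio means ABCB6 inhibition with less porphyrin fluorescence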
Target sequence (Q9NP58 whole entry, looked up): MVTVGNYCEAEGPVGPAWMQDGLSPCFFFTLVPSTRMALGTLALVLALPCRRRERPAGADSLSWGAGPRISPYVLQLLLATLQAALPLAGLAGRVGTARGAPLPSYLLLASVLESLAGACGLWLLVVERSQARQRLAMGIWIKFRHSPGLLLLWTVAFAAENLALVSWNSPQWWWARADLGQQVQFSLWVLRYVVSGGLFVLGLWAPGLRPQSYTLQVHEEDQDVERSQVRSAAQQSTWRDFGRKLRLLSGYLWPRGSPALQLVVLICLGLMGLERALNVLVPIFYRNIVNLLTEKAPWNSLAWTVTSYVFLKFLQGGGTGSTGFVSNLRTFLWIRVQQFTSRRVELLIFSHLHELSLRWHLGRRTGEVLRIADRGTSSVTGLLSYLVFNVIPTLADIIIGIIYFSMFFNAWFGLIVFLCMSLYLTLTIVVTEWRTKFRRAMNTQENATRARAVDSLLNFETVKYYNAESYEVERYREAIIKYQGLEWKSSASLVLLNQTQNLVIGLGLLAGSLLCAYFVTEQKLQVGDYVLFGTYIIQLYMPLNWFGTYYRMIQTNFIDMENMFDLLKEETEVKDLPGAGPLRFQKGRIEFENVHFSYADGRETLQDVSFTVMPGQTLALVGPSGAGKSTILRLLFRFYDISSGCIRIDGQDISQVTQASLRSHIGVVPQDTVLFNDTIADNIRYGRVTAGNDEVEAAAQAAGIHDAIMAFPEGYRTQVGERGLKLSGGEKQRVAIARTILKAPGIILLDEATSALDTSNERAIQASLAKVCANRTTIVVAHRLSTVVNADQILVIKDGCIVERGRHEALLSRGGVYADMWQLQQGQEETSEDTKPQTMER
Exocytosis CP01: inhibitors of lytic granule exocytosis, confirmation, TALL-104 cells, flow cytometry, Cherry Pick01. shares compounds with Granule exo inh. LAMP-1 externalization; stimulated with PMA plus thapsigargin. inhibition, % at 10 µM. 11% of 1,500 active. AID 651954, 2012; in the data active = inhibition above about 60%
Large screens that a line does not name were inactive (follow-up assays come after a bar, where shown). Sampled rows, rich in hits. Any-hit rate of the full collection: about 2.5%.

CC1(C2CC2)NC(=O)N(CC(=O)NCC(=O)Nc2ccc(F)c(F)c2F)C1=O (configuration not stated)	Granule exo inh 56.0 | Exocytosis CP01 inactive
CC1CCC(N2CCN(c3ccc([N+](=O)[O-])cc3)CC2)CC1 (configuration not stated)	none
CN(CC(=O)NCCc1ccc(F)cc1)Cc1ccc(Br)cc1	Granule exo inh 70 | Exocytosis CP01 inactive
COc1nc(Nc2cccc(F)c2)nc(OC)n1	none
COc1cccc(-c2nnc(SCC(=O)N3CCCC3=O)n2-c2ccccc2)c1	none
Cc1ccccc1S(=O)(=O)NC(=O)C1(C)CCN1C(=O)COc1ccc(Cl)cc1 (configuration not stated)	none
Cc1nn(CC(=O)NCCCN2CCC(Cc3ccccc3)CC2)c(=O)c2cc(-c3ccccc3)nn12	Granule exo inh 87.3 | Exocytosis CP01 inactive
CCN(Cc1cccc(OC)c1)CC1CCCN(CCc2cccc(OC)c2)C1 (configuration not stated)	Granule exo inh 71 | Exocytosis CP01 inactive
CC(NC(=O)C1CCN(S(=O)(=O)c2ccc(Br)s2)CC1)c1ccccc1 (configuration not stated)	Granule exo inh 66.2 | Exocytosis CP01 inactive
COc1ccc(C(C)=O)cc1COC(=O)c1cc2ccccc2cc1O	Granule exo inh 91.4 | Exocytosis CP01 inactive
NS(=O)(=O)c1ccc(CCNCc2ccccc2OCc2ccc(Cl)cc2)cc1	Granule exo inh 56.6 | Exocytosis CP01 inactive
CC1(C(=O)NS(=O)(=O)c2ccccc2Cl)CCN1C(=O)Cc1ccccc1Cl (configuration not stated)	none
CC(CC12CC3CC(CC(C3)C1)C2)NCc1ccccc1O (configuration not stated)	Granule exo inh 61 | Exocytosis CP01 inactive
COc1cc(CN2CCCC(C(=O)c3ccc4c5c(cccc35)CC4)C2)cc(OC)c1O (configuration not stated)	Granule exo inh 73 | Exocytosis CP01 inactive
COc1cc(C(=O)Nc2ccc(S(=O)(=O)N3CCOCC3)cc2)c([N+](=O)[O-])cc1OC	Granule exo inh 74.3 | Exocytosis CP01 inactive
CC(NC(=O)CCC(=O)c1ccc(F)cc1)C1CC2CCC1C2 (configuration not stated)	Granule exo inh 103.7 | Exocytosis CP01 inactive
CCOc1ccc(S(=O)(=O)N2CN3CCN(C3)C2)cc1	none
CCCCn1nnnc1C(c1cccc2ccccc12)N1CCN(C/C=C/c2ccccc2)CC1 (configuration not stated)	Granule exo inh 57.5 | Exocytosis CP01 inactive
Cc1ccc([C@H]2C(C(=O)O)=CC[C@@H](c3ccc(Cl)cc3)N2S(=O)(=O)c2ccccc2C)cc1	none (no result: PG9 binder, rCAG binder)
CCCN1C(=O)C2(/C(=C(\O)c3ccc4c(c3)OCCO4)C(=O)C(=O)N2CCCOC)c2ccccc21 (configuration not stated)	none (no result: PG9 binder, rCAG binder)
CC1=Nc2ccc(C)cc2/C1=C/c1c(N)n2nc(CC(=O)N3CCOCC3)sc2nc1=O	none
CC(=O)c1cccc(NC(=O)CSc2ccc(-c3ccco3)nn2)c1	none
CCOc1ccc(C(=O)Nc2ccc3nc(N4CCN(CC)CC4)cc(C)c3c2)cc1	Granule exo inh 63 | Exocytosis CP01 inactive
COc1ccc2c(c1)[C@@]1(NCCc3c1[nH]c1ccc(OC)cc31)C(=O)N2	none (no result: Granule exo inh, PG9 binder, ABCB6 inh 2)
COC(=O)Nc1ccc(S(=O)(=O)N2CCCC(C(=O)NC3CCS(=O)(=O)C3)C2)cc1 (configuration not stated)	none
O=[N+]([O-])c1ccc2nc(/C=C/c3ccc(Cl)cc3)[nH]c2c1	Granule exo inh 91.1 | Exocytosis CP01 88.5
CC(=O)NC(CC(=O)N1CCN(C(C)=O)CC1)c1ccccc1 (configuration not stated)	none
Cc1cccc(-c2nc(CS(=O)CC(=O)NCCc3ccc(Cl)cc3)c(C)o2)c1 (configuration not stated)	Granule exo inh 58 | Exocytosis CP01 inactive
COC(=O)c1ccc(NC(=O)CSc2nc3[nH]ncc3c(=O)[nH]2)cc1	none
COc1ccc(OCC(=O)Nc2cc(OC)ccc2N2CCCCC2)cc1	Granule exo inh 66.7 | Exocytosis CP01 inactive
CCc1cc2c(CN(C)Cc3ccccc3F)cc(=O)oc2cc1O	Granule exo inh 59.0 | Exocytosis CP01 inactive
CC(OC(=O)CC1CCCCC1)C(=O)Nc1ccc(F)cc1 (configuration not stated)	none
